Source: PubChem BioAssay AID1347416 (National Center for Advancing Translational Sciences (NCATS), 2020)
Out of some 4,100 compounds screened, about 1,600 (39%) were called active. Another 25% or so got no clear call; they are omitted. The list shows a part of the results. Values without a mark were called inactive. Calls follow the shape of the dose curve; as a rule, active = well fitted inhibition curve with a large enough effect; inconclusive = small, poorly fitted or top-dose-only effect; inactive = no such curve, though single readings can be large or run the other way.

assay: qHTS Validation assay for Inhibitors of Plasmodium falciparum Dd2 growth in vitro; also: nearly all actives have a fitted effect of over 70% in size; conditions: P. falciparum Dd2 in RBCs, SYBR Green growth, 72 h; series mostly up to 28.7 µM; activity change, negative = inhibition: at the top concentration
Text: Malaria, a parasitic disease spread to humans through the bite of a Plasmodium infected Anopheles mosquito, continues to be a global health burden affecting millions of people, with an estimated 228 million cases and 405,000 deaths in 2018. Concerns about safety and limitations of current antimalarial treatments strongly emphasize the need to develop new therapeutic options. The scarce number of chemotypes and validated drug targets with efficacy against the liver stage, have hindered development of new antimalarials. To address this, a chemoprophylactic drug discovery effort was conducted through a combined phenotypic high-throughput asexual blood stage and liver stage screen, providing a robust foundation to identify liver-stage active lead chemotypes. Compounds were initially screened against Plasmodium falciparum Dd2 strain parasites using a in vitro SYBRGreen-1 based 72 hr proliferation assay to identify novel chemotypes to advance to liver stage assays. NIH/NCATS Early Translation Branch Assay Submitter (PI): Anton Simeonov Ph.D.
[…] Assay Protocol: PROTOCOL TABLE (as described by Inglese et al., 2007) SEQUENCE No. (e.g., 1, 2, 3, etc.); PARAMETER (e.g., Cells, Incubation, Reagent, etc.); VALUE; DESCRIPTION SEQUENCE, Parameter, Description 1; Reagent; 3 uL complete malaria growth medium, 1536 TC treated Black clear bottom plate 2; Controls; 23 nL positive control artesunate (300 nM final) to column 1; Neutral control DMSO to columns 2-4 3; Compound; 23 nL of compounds in dose response concentration (29 uM to 0.5 nM final) 4; Reagent; 5 uL malaria infected red blood cells (2.5% hematocrit final, 0.3% parasitemia 5; Time; 72 hours at 37C (5% O2, 5% CO2, 90% N2; 95% Rh) 6; Reagent; 2 uL lysis buffer/SYBRGreen-1, 25 sec shake immediately following dispense 7; Time; ~16 hours at 37C (5% O2, 5% CO2, 90% N2; 95% Rh) 8; Detector; EnVision (PerkinElmer) bottom read at 485/14nm excitation and 535/25 nm emission NOTES (numbers refer to sequence above): 1; Complete Malaria Growth Media: 1X RPMI-1640 w/L-glutamine, 5.5g/L Albumax II, 367 uM Hypoxanthine, 25 mM HEPES, 0.25% Sodium Bicarbonate, 35 uM Gentamicin sulfate 2; Controls were added using the Kalypsis Pintool (Wako USA) equipped with 1536 pinhead 3; Compounds were added in a 7-point, titration with a high final concentration of 29 uM by Pintool from seven inter-plate titrations of library plates and two DMSO control plates at the beginning and end (see Yasgar et al., 2008). 4; Red blood cells infected with Plasmodium falciparum Dd2 parasites were used. 6; Lysis buffer: 20 mM Tris-HCl, 10 mM EDTA, 0.16% Saponin, 1.6% Triton-X, 10X SYBR Green. REFERENCE: Inglese J, Shamu CE, Guy RK. 2007. Reporting data from high-throughput screening of small-molecule libraries. Nat Chem Biol. doi:10.1038/nchembio0807-438 Yasgar A, Shinn P, Jadhav A, Auld D, Michael S, Zheng W, Austin CP, Inglese J, Simeonov A. 2008. Compound Management for Quantitative High-Throughput Screening. J Lab Autom 13:79-89. doi:10.1016/j.jala.2007.12.004
% is scaled to controls: 0 for no effect and ±100 for the full control effect; potency is read from the fitted curve at half-maximal effect.

Row | Compound | Potency | activity change, negative = inhibition
1 | CC(C)c1ccc(C2c3[nH]c4ccccc4c3C[C@H]3C(=O)N(c4ccccc4C(=O)N4CCC(C(=O)O)CC4)C(=O)N23)cc1 (stereo partly specified) | 6.68 µM (active) | –
2 | CC(C)[C@@H]1CN(C(=O)CCn2ccc(=O)[nH]c2=O)C[C@H]1NS(C)(=O)=O | – | 59.1%
3 | O=C(c1ccc(F)c(Cl)c1)N1CCN(c2cc(C(F)(F)F)ncn2)CC1 | – | 5.98%
4 | CCN(CC)c1cc(C)c2cc(NC(=O)c3ccc(Br)o3)ccc2n1 | 6.68 µM (active) | –
5 | CCOc1ccccc1Nc1nc2ccccc2nc1NS(=O)(=O)c1ccc(Cl)cc1 | – | -48.2%
6 | CN(C)c1ccc(-c2ccnc(N[C@H]3CO[C@H]4[C@@H]3OC[C@@H]4NC(=O)NCc3ccccc3)n2)cc1 | – | 0.409%
7 | CC(C)N(C)Cc1nnnn1CC(=O)N1CCC(O)(c2cccnc2)CC1 | – | 51.6%
8 | CCOc1c(CNCCSc2nnnn2C)cccc1OC | – | -28%
9 | COc1cc(O)c(C(CCN2CCCCC2)c2ccc(N(C)C)cc2)c(OC)c1 (stereo unspecified) | 2.66 µM (active) | –
10 | CC1CCCCN1Cc1c(O)ccc2c(=O)c(-c3nc4ccccc4s3)c(N)oc12 (stereo unspecified) | 1.06 µM (active) | –
11 | O=C(Nc1ccc(-c2nc3cc(NC(=O)c4ccccc4F)ccc3o2)cc1)c1ccccc1F | – | 54%
12 | CN(C)c1cc[n+](Cc2ccccc2)cc1 | 10.6 µM (active) | –
13 | CCn1ccc2ccc(CN3CCCC(O)(CN4CCCC4)C3)cc21 (stereo unspecified) | 7.5 µM (active) | –
14 | CNC(=O)[C@@H](c1ccc(Cl)cc1)N1CCC[C@H]1C(=O)N1CC[C@@H](O)C1 | – | 0% [at 43.1 µM]
15 | COc1ccccc1N1CCN(CCCNC(=O)c2cnn(-c3cccc(Cl)c3)c2C2CCN(C(=O)OC(C)(C)C)CC2)CC1 | 2.11 µM (active) | –
16 | COc1ccc(C2C=C(c3ccc(F)cc3)Nc3nc(-c4ccc(Cl)cc4)nn32)cc1 (stereo unspecified) | 0.75 µM (active) | –
17 | Cc1nc(-c2cccc(Cl)c2)n(CC(=O)Nc2ccc(C(F)(F)F)cc2)c(=O)c1CCO | 13.3 µM (active) | –
18 | CCN(CC)C(=O)c1ccc(-c2nnc3ccc(NC(=O)C4CC4)cn23)cc1 | 2.99 µM (active) | –
19 | CCOc1ccc(-c2cc3nc(C4CCN(C(=O)OC(C)(C)C)CC4)c(C(=O)Nc4ccc(C(=O)OC)cc4)cn3n2)cc1 | 4.73 µM (active) | –
20 | Cc1nc(-c2ccc(Cl)cc2)sc1CCNC(=O)c1ccco1 | – | -10.7%
21 | Cc1cccc(Nc2nc(NCc3ccco3)c3ccccc3n2)c1 | 4.73 µM (active) | –
22 | O=C1CCN(Cc2ccc(F)cc2F)CCCC(c2nc(-c3cnccn3)no2)CCN1 (stereo unspecified) | – | -24.9%
23 | CN1Cc2ccc(Nc3ccccc3)nc2C(C)(C(=O)NCc2ccc3c(c2)OCO3)C1 (stereo unspecified) | 13.7 µM (active) | –

Row | Compound | Potency | activity change, negative = inhibition
24 | CCOc1ccc2[nH]c3c(NCCN(C)C)ncnc3c2c1 | 16.8 µM (active) | –
25 | Cc1ccc(N(CC(=O)Nc2cccc(Cl)c2)S(=O)(=O)c2cccs2)cc1 | – | 29.6%
26 | CC(Oc1ccc(Br)cc1)c1nc2c3ccccc3nc(=S)n2[nH]1 (stereo unspecified) | – | 12%
27 | CCn1cc(-c2ccncc2)cc1C(=O)NCc1cccc(OC)c1 | – | -24.5%
28 | CCOC(=O)c1ccc(Nc2nc(N)c3cc(OC)c(OC)cc3n2)cc1 | 1.88 µM (active) | –
29 | CCc1cccc(NC(c2nnc(-c3ccccc3)o2)c2ccc(F)cc2Cl)c1 (stereo unspecified) | 6.68 µM (active) | –
30 | CCN(CC)CCC(c1ccc(N(C)C)cc1)c1c(O)cc(OC)cc1OC (stereo unspecified) | 3.35 µM (active) | –
31 | COc1ccc(-c2[nH]nc3ncc(-c4ccc([S+](C)(=O)[O-])cc4)nc23)c(C)c1 | 15.3 µM (active) | –
32 | O=C1CC(c2ccccc2)N(C(=O)CNC(=O)c2ccc3[nH]ccc3c2)CCCCCN1 (stereo unspecified) | 15 µM (active) | –
33 | O=C(CCl)Nc1cccc(-c2cnc3ccccc3n2)c1 | 6.68 µM (active) | –
34 | CC1=C[C@@H](CNC(C)C)[C@H](C(C)C)C[C@H]1Cc1nnc(-c2ccc(C)cc2)o1 | 13.7 µM (active) | –
35 | CCc1cc(CN(C)C(=O)c2cc(COc3ccccc3F)[nH]n2)on1 | – | 29.2%
36 | CCCCN1C(=O)c2[nH]nc(-c3ccccc3O)c2C1c1ccc(OCc2ccccc2)cc1 (stereo unspecified) | 5.96 µM (active) | –
37 | COc1ccccc1C(=O)N[C@H]1[C@H](O)[C@H](O)C[C@@H]1c1cccnc1 | – | 12.8% [at 43.1 µM]
38 | COc1cc(C(=O)NC2CCCc3c2[nH]c2c(Cl)cccc32)cc(OC)c1OC (stereo unspecified) | 2.11 µM (active) | –
39 | CCN(CC)CCNC(=O)C12CCCC=C1N(Cc1ccccc1)C(=O)CC2 (stereo unspecified) | 8.41 µM (active) | –
40 | CCN(CC)CCNC(=O)c1ccc(NC(=O)c2ccc(S(=O)(=O)N3CCCCCC3)cc2)cc1 | 8.41 µM (active) | –
41 | CCOCCc1nnc(NC(=O)C(=O)c2cc(C)n(-c3ccc(C)c(C)c3)c2C)s1 | – | 2.27%
42 | CCCn1ccc2sc(C)c(C(=O)O)c2c1=O | – | 8.71%
43 | CCCCC(O)(c1ccc(F)cc1)C(CN1CCOCC1)c1ccc(Cl)cc1 (stereo unspecified) | 5.96 µM (active) | –
44 | COc1cc(OC)c(NC(=O)N2CCc3cc(S(=O)(=O)N4CCC(C)CC4)ccc32)cc1Cl | – | 39.5%
45 | CC(C)(Oc1nn(Cc2cccc(Cl)c2)c2ccccc12)C(=O)NCCN1CCOCC1 | 5.31 µM (active) | –
46 | COc1ccc(-c2cc3ccc(O)c(CN4CCCC(C)C4)c3oc2=O)cc1 (stereo unspecified) | 2.37 µM (active) | –
